Experimental data from PubChem BioAssay AID624167 (Sanford-Burnham Center for Chemical Genomics, 2012).

Assay: inhibition of PEG-3 promoter-driven reporter – cell-based, HeLa, luciferase, CREF/GAPDH counter-screen panel, dose response (AID 624167)
Conditions: CREF/GAPDH counter-screens; run 1, dose range 1, at 100 µM (top of the series)

SMILES | inhibition
C=CCc1cccc(/C=N/NC(=O)C(C)Nc2cccc(C)c2)c1O (configuration not stated) | 29%
CN=c1sc2c(n1C)C(=O)c1ccccc1C2=O | 89.9%
CN1CCC2(CC1)N=C(c1ccc(F)cc1)C(=S)N2C(=O)c1ccc(C(C)(C)C)cc1 | 93.1%
CC(=O)c1cccc(-c2ccnc3c2CC(C(=O)Nc2cccc(NS(C)(=O)=O)c2)O3)c1 (configuration not stated) | 51.4%
CCCC(=O)NC(c1ccc(N(C)C)cc1)c1ccc2cccnc2c1O (configuration not stated) | 25.9%
O=[N+]([O-])c1nn(-c2ccc3c(c2)OCCO3)n(O)c1=Nc1ccc(Cl)cc1 | 78.7%
C=CCn1c(C)cc(C(=O)COc2ccc(C)nc2[N+](=O)[O-])c1C | 51.5%
Cc1ccc(NC(=S)NC(=O)c2ccc(F)cc2)cc1S(=O)(=O)Nc1ccccc1Cl | 70.9%
NC(C(=O)O)C1ON=C(Cl)C1O (configuration not stated) | 67%
CCc1ccc(/C=C2\SC(=S)N(CCCC(=O)NC3=NCCS3)C2=O)cc1 | 79.8%
CCC(=O)NC(c1ccc(C)cc1)c1ccc2cccnc2c1O (configuration not stated) | 36.2%
OCCCNc1nccc(-c2cc(Nc3cccc(Cl)c3)ncn2)n1 | 34.2%
CN1OC[C@@H]2CN(S(=O)(=O)c3cccc(C(F)(F)F)c3)[C@H](c3ccc(-c4cc5ccccc5o4)cc3)C[C@@H]21 | 70.1%
O=C(CNc1ccccc1)N/N=C/c1c(O)ccc2ccccc12 | 57%
O=C(Nc1ccccc1C(=O)Nc1nnc(C(F)(F)F)s1)c1ccccc1 | 60.8%
C/C(=N\NC(=O)c1cc(C2CC2)nc2ccccc12)c1ccc(O)cc1O | 22.7%
O=c1cnnc(N/N=C/c2ccccn2)[nH]1 | 3.68%
